Assay results as given in PubChem BioAssay (EPA / NIEHS).
“And” between values parts separate entries of the source, which are not always exact repeats. Identical values can stand only once. The source made the active and inactive calls. The calls were made as follows: active = hit-call score of the fitted dose curve at least 0.9, where 1 is the maximum; inactive = score below 0.9.

How the values were obtained:
[1] = read-out: Transforming growth factor beta 1 (TGFb1), TGFB1 (gene 7040); test: BSK_KF3CT_TGFb1: BioMAP Diversity Plus: KF3CT Assay for Transforming growth factor beta 1 (TGFb1) Biomarker Activity (AID 2283072); settings: primary human keratinocytes with fibroblasts; actives raise or lower the signal
Outline: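 Primary human skin cells (keratinocytes, foreskin fibroblasts) were co-cultured, exposed to test chemical and sampled at 24 h. TGF-b1 levels were measured by ELISA and fitted bidirectionally relative to DMSO.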

[2] = read-out: C-C motif chemokine 2 (Homo sapiens) (UniProt P13500); test: BSK_KF3CT_MCP1: BioMAP Diversity Plus: KF3CT Assay for Monocyte Chemoattractant Protein 1 (MCP1/CCL2) Biomarker Activity (AID 2283073); settings: primary human keratinocytes with fibroblasts; actives raise or lower the signal
Outline: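 ELISA read-out of MCP-1, 24 h post-dose, in primary human skin keratinocytes co-cultured with fibroblasts. Parallel SRB staining monitors cytotoxicity; changes fitted both directions relative to DMSO.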

[3] = read-out: Matrix Metallopeptidase 9 (MMP9), MMP9 (gene 4318); test: BSK_KF3CT_MMP9: BioMAP Diversity Plus: KF3CT Assay for Matrix Metallopeptidase 9 (MMP9) Biomarker Activity (AID 2283074); settings: primary human keratinocytes with fibroblasts; actives raise or lower the signal;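 as to AC50: MMP9 protein level quantified by ELISA in the co-culture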
Outline: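 Human keratinocyte/foreskin fibroblast co-culture; compound added; 24 h; MMP-9 by ELISA; bidirectional fit vs DMSO baseline.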

[4] = read-out: urokinase plasminogen activator (uPA), PLAU (gene 5328); test: BSK_KF3CT_uPA: BioMAP Diversity Plus: KF3CT Assay for urokinase plasminogen activator (uPA) Biomarker Activity (AID 2283075); settings: primary human keratinocytes with fibroblasts; actives raise or lower the signal
Outline: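 ELISA readout of uPA, analyzed for signal gain or loss relative to DMSO, from a human primary keratinocyte–foreskin fibroblast co-culture measured 24 h after chemical treatment.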

CD40, CD40 (gene 958) [5] = test: BSK_LPS_CD40: BioMAP Diversity Plus: LPS Assay for CD40 Biomarker Activity (AID 2283076); settings: primary human HUVEC with PBMC; actives raise or lower the signal
Outline: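 In the LPS system of human endothelial cells with peripheral blood mononuclear cells, CD40 levels were read by ELISA 24 h post-treatment. Signal changes in either direction were fitted against the DMSO baseline, with parallel SRB protein staining.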

[6] = read-out: E-selectin (Homo sapiens) (UniProt P16581); test: BSK_LPS_Eselectin: BioMAP Diversity Plus: LPS Assay for Eselectin Biomarker Activity (AID 2283077); settings: primary human HUVEC with PBMC; actives raise or lower the signal
Outline: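 E-selectin ELISA on LPS-stimulated endothelial cell/PBMC co-cultures, read 24 h post-treatment; gains and losses fitted against DMSO. Parallel SRB staining (0.1% SRB after 10% TCA fixation, 560 nm) flags overt cytotoxicity.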

[7] = read-out: Interleukin-8 (IL8), CXCL8 (gene 3576); test: BSK_LPS_IL8: BioMAP Diversity Plus: LPS Assay for Interleukin-8 (IL8) Biomarker Activity (AID 2283078); settings: primary human HUVEC with PBMC; actives raise or lower the signal
Outline: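 ELISA read-out of IL-8 after 24 h chemical treatment of LPS-activated endothelial/PBMC human primary co-cultures. Changes either up or down relative to DMSO; overt cytotoxicity checked by sulforhodamine B staining in parallel wells.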

[8] = BSK_LPS_SRB: Viability Assessment in the BioMAP Diversity Plus: LPS Assay (AID 2283079); settings: primary human HUVEC with PBMC;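 also: total protein by sulforhodamine B absorbance as a cytotoxicity measure; measured one day after compound addition; fitted in both directions against DMSO so loss or gain of signal counts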
Outline: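 SRB viability endpoint: cells fixed with 10% TCA, stained with 0.1% SRB, read at 560 nm, 24 h post-dose. HUVEC/PBMC co-culture; signal change in either direction scored relative to DMSO.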

[9] = read-out: Interleukin-1 alpha (IL1a), IL1A (gene 3552); test: BSK_LPS_IL1a: BioMAP Diversity Plus: LPS Assay for Interleukin-1 alpha (IL1a) Biomarker Activity (AID 2283080); settings: primary human HUVEC with PBMC; actives raise or lower the signal
Outline: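 Readout is IL-1a level by ELISA, 24 h post-dose, fitted as gain or loss relative to DMSO. System: LPS-activated human primary co-culture of vascular endothelium and peripheral blood mononuclear cells, with parallel SRB total-protein cytotoxicity.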

[10] = read-out: Monocyte Chemoattractant Protein-1 (MCP1), CCL2 (gene 6347); test: BSK_LPS_MCP1: BioMAP Diversity Plus: LPS Assay for Monocyte Chemoattractant Protein-1 (MCP1) Biomarker Activity (AID 2283081); settings: primary human HUVEC with PBMC; actives raise or lower the signal;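 as to AC50: secreted MCP-1 protein quantified by ELISA in culture supernatant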
Outline: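 Secreted MCP-1 read by ELISA at 24 h post-dosing in an LPS-activated co-culture of endothelial cells with peripheral blood mononuclear cells. Fits run in both directions, DMSO as baseline; parallel SRB staining tracks overt cytotoxicity.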

[11] = BSK_LPS_PGE2: BioMAP Diversity Plus: LPS Assay for Prostaglandin E2 (PGE2) Biomarker Activity (AID 2283082); settings: primary human HUVEC with PBMC; actives raise or lower the signal;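 as to AC50: secreted prostaglandin E2 measured by ELISA in LPS-stimulated co-culture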
Outline: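 LPS-activated HUVEC/PBMC co-culture; cmpd dosed, 24 h; PGE2 by ELISA; bidirectional fit vs DMSO; SRB (0.1%, TCA-fixed, 560 nm) in parallel plates for overt cytotox.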

[12] = read-out: Macrophage colony-stimulating factor (MCSF), CSF1 (gene 1435); test: BSK_LPS_MCSF: BioMAP Diversity Plus: LPS Assay for Macrophage colony-stimulating factor (MCSF) Biomarker Activity (AID 2283083); settings: primary human HUVEC with PBMC; actives raise or lower the signal
Outline: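 Bidirectional fitting against DMSO was applied to M-CSF levels read by ELISA at 24 h post-dose. The system pairs human umbilical vein endothelium with peripheral blood mononuclear cells; parallel SRB staining tracked cytotoxicity.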

[13] = read-out: Tissue Factor, F3 (gene 2152); test: BSK_LPS_TissueFactor: BioMAP Diversity Plus: LPS Assay for Tissue Factor Biomarker Activity (AID 2283084); settings: primary human HUVEC with PBMC; actives raise or lower the signal
Outline: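 Compound was added to an endothelial cell/PBMC co-culture, and after 24 h tissue factor (CD142) was read by ELISA. Gain or loss of signal was fitted against a DMSO baseline, and parallel SRB staining (560 nm) tracked overt cytotoxicity.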

[14] = read-out: Tumor necrosis factor (Homo sapiens) (UniProt P01375); test: BSK_LPS_TNFa: BioMAP Diversity Plus: LPS Assay for Tumour Necrosis Factor alpha (TNFa) Biomarker Activity (AID 2283085); settings: primary human HUVEC with PBMC; actives raise or lower the signal;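 as to AC50: TNFa protein level quantified by ELISA in the co-culture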
Outline: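 Read-out is ELISA of TNFa in primary human endothelial cell–PBMC co-cultures at 24 h after compound. Activity in either direction was fitted against DMSO.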

[15] = read-out: Vascular cell adhesion molecule 1 (VCAM1), VCAM1 (gene 7412); test: BSK_LPS_VCAM1: BioMAP Diversity Plus: LPS Assay for Vascular cell adhesion molecule 1 (VCAM1) Biomarker Activity (AID 2283086); settings: primary human HUVEC with PBMC; actives raise or lower the signal
Outline: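 HUVEC + PBMC co-culture, LPS system; compound 24 h; VCAM-1 by ELISA; bidirectional fit vs DMSO control; parallel SRB (0.1%, TCA-fixed, 560 nm) for cytotoxicity.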

CD38, CD38 (gene 952) = test: BSK_SAg_CD38: BioMAP Diversity Plus: SAg Assay for CD38 Biomarker Activity (AID 2283087); settings: primary human HUVEC with PBMC; actives raise or lower the signal
Outline: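 Human HUVEC plus PBMC co-culture stimulated with superantigen; CD38 measured by ELISA 24 h after chemical dosing. Fluorescence read-out, bidirectional fit against DMSO; cytotoxicity tracked in parallel by SRB and Alamar Blue.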

CD40, CD40 (gene 958) [16] = test: BSK_SAg_CD40: BioMAP Diversity Plus: SAg Assay for CD40 Biomarker Activity (AID 2283088); settings: primary human HUVEC with PBMC; actives raise or lower the signal
Outline: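 CD40 is measured by fluorescence ELISA in an endothelial/PBMC primary human co-culture at 24 h post-dose. Fitting is bidirectional, DMSO baseline. Parallel SRB staining (560 nm) flags cytotoxicity.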

CD69, CD69 (gene 969) = test: BSK_SAg_CD69: BioMAP Diversity Plus: SAg Assay for CD69 Biomarker Activity (AID 2283089); settings: primary human HUVEC with PBMC; actives raise or lower the signal;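 as to AC50: cell surface CD69 protein quantified by ELISA with fluorescence detection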
Outline: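 Primary human vascular co-culture (umbilical vein endothelium with peripheral blood mononuclear cells) exposed to test chemical for 24 h. CD69 levels quantified by fluorescence ELISA; DMSO served as negative control for bidirectional fitting.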

[17] = read-out: E-selectin (Homo sapiens) (UniProt P16581); test: BSK_SAg_Eselectin: BioMAP Diversity Plus: SAg Assay for Eselectin Biomarker Activity (AID 2283091); settings: primary human HUVEC with PBMC; actives raise or lower the signal
Outline: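 Cell-surface E-selectin is read by ELISA at 24 h in the SAg co-culture of HUVEC and PBMC. Curves are fitted in both directions relative to DMSO. Parallel SRB total-protein staining tracks overt toxicity.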

Chain of Tumor necrosis factor (Homo sapiens) (P01375 whole entry, looked up): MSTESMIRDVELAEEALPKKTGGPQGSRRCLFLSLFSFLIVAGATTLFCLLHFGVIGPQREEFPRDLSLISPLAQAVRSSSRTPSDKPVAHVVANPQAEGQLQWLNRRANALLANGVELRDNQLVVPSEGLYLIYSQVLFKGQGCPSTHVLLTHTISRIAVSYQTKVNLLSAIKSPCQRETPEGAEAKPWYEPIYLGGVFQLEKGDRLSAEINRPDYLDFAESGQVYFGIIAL
Chain of E-selectin (Homo sapiens) (P16581 whole entry, looked up): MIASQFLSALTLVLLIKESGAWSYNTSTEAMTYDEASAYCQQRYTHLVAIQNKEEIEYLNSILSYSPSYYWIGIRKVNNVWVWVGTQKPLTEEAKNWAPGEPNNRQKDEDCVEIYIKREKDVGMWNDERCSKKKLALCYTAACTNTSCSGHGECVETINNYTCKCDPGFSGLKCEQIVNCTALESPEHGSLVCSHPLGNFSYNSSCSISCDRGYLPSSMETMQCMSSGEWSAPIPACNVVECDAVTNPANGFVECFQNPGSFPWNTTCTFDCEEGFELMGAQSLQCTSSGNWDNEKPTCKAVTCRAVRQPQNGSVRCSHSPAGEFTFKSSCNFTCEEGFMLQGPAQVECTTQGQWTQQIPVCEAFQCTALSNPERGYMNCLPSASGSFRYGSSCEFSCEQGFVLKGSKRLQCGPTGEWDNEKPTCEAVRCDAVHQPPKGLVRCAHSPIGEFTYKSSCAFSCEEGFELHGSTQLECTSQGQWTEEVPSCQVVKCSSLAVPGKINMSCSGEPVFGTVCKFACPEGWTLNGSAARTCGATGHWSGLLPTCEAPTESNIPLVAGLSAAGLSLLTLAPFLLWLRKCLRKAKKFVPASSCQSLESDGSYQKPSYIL

O=C1NS(=O)(=O)c2ccccc21
outcome [1]: inactive | outcome [2]: inactive | outcome [3]: inactive | outcome [4]: inactive | outcome (CD40, CD40 (gene 958) [5]): inactive | outcome [6]: inactive | outcome [7]: inactive | outcome [8]: inactive | outcome [9]: inactive | outcome [10]: inactive | outcome [11]: inactive | outcome [12]: inactive | outcome [13]: inactive | outcome [14]: inactive | outcome [15]: inactive | outcome (CD38, CD38 (gene 952)): inactive | outcome (CD40, CD40 (gene 958) [16]): inactive | outcome (CD69, CD69 (gene 969)): inactive | outcome [17]: inactive

C=CC(=O)OCCC(F)(F)C(F)(F)C(F)(F)C(F)(F)C(F)(F)C(F)(F)C(F)(F)C(F)(F)F
outcome [2]: inactive | AC50 [3]: 12.6 µM (active) and 8.83 µM (active) | outcome [4]: inactive | outcome (CD40, CD40 (gene 958) [5]): inactive | outcome [6]: inactive | outcome [7]: inactive | outcome [8]: inactive | outcome [9]: inactive | outcome [10]: inactive | outcome [11]: inactive | outcome [12]: inactive | outcome [13]: inactive | outcome [14]: inactive | outcome [15]: inactive | outcome (CD38, CD38 (gene 952)): inactive | outcome (CD40, CD40 (gene 958) [16]): inactive | outcome (CD69, CD69 (gene 969)): inactive | outcome [17]: inactive

CCCCCc1ccc(O)cc1
AC50 [1]: 5.62 µM (active) | AC50 [2]: 9.12 µM (active) | AC50 [3]: 20 µM (active) | AC50 [4]: 14.8 µM (active) | AC50 (CD40, CD40 (gene 958) [5]): 29.5 µM (active) | AC50 [6]: 31.4 µM (active) | AC50 [7]: 36.1 µM (active) | AC50 [8]: 28.4 µM (active) | AC50 [9]: 31.7 µM (active) | AC50 [10]: 31.4 µM (active) | AC50 [11]: 1.39 µM (active) | AC50 [12]: 27.2 µM (active) | AC50 [13]: 29 µM (active) | AC50 [14]: 31.4 µM (active) | AC50 [15]: 32.4 µM (active) | AC50 (CD38, CD38 (gene 952)): 33.6 µM (active) | AC50 (CD40, CD40 (gene 958) [16]): 29.6 µM (active) | AC50 (CD69, CD69 (gene 969)): 30.9 µM (active) | AC50 [17]: 26.8 µM (active)
